Results taken from PubChem BioAssay (NCI).
Where “and” joins values, the source holds several entries; their conditions need not be identical. Equal values may be shown once. About 79,000 compounds went through this panel and 15% of them were active in at least one assay; those are over-represented in the sample as a whole. More than one record can exist for a structure, and the calls need not agree. Calls of active or inactive are those of the source. Rule as the data show it: active = growth inhibition above about 70%; inactive = the rest.

How the values were obtained:
[1] = NCI Yeast Anticancer Drug Screen. Data for the rad50 strain (AID 155);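 also: 0% = growth of vehicle-only cultures of the same strain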; conditions: S. cerevisiae rad50 strain growth inhibition, stronger effect = higher value
In short: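 Growth of the mutant yeast was measured after compound exposure and referenced to vehicle-treated cultures.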

[2] = NCI Yeast Anticancer Drug Screen. Data for the mec2-1 strain (AID 157); conditions: S. cerevisiae mec2-1 strain, stronger effect = higher value
In short: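 Compounds were applied to mec2-1 yeast cells. Their growth was then compared with that of vehicle-treated cultures to give growth inhibition.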

[3] = NCI Yeast Anticancer Drug Screen. Data for the sgs1 mgt1 strain (AID 161);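 also: 0% = growth of cultures given vehicle only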; conditions: S. cerevisiae sgs1 mgt1 strain, stronger effect = higher value
In short: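 Compounds are added to genetically altered yeast, and growth is compared with cultures given vehicle alone to give percent inhibition.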

[4] = NCI Yeast Anticancer Drug Screen. Data for the cln2 rad14 strain (AID 165);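 also: 0% = growth equal to vehicle treated cultures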; conditions: S. cerevisiae cln2 rad14 strain, stronger effect = higher value
In short: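 Strain: cln2 rad14 yeast, altered in cell cycle control and DNA damage repair. Read-out: growth inhibition vs vehicle.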

[5] = NCI Yeast Anticancer Drug Screen. Data for the bub3 strain (AID 167); conditions: S. cerevisiae bub3 mutant strain, stronger effect = higher value
In short: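 Whole-cell yeast assay. The mutant strain was incubated with compounds, and growth inhibition was determined by comparison with vehicle-treated cells.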

[6] = NCI Yeast Anticancer Drug Screen. Data for the mlh1 rad18 strain (AID 175); conditions: S. cerevisiae mlh1 rad18 strain growth inhibition, stronger effect = higher value
In short: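 A repair-deficient yeast strain is exposed to test compound, and growth is scored relative to vehicle-treated controls.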

[7] = at 5.0 µM (retest, dose inferred, filed as 0.5)
[8] = at 50.0 µM (retest, dose inferred, filed as 5.0)

Compound | growth inhibition [1, 7] | growth inhibition [1, 8] | growth inhibition ([1]; at 50.0 µM) | growth inhibition [2, 7] | growth inhibition [2, 8] | growth inhibition ([2]; at 50.0 µM) | growth inhibition [3, 7] | growth inhibition [3, 8] | growth inhibition ([3]; at 50.0 µM) | growth inhibition [4, 7] | growth inhibition [4, 8] | growth inhibition ([4]; at 50.0 µM) | growth inhibition [5, 7] | growth inhibition [5, 8] | growth inhibition ([5]; at 50.0 µM) | growth inhibition [6, 7] | growth inhibition [6, 8] | growth inhibition ([6]; at 50.0 µM)
NC(N)=N/N=C1\C(=O)N(c2ccc(Cl)cc2)C(=O)C1C(=O)Nc1ccc(Cl)cc1 (stereo not drawn) | 1% (inactive) | -2% (inactive) | 54.6% (inactive) | 14% (inactive) | 17% (inactive) | 46.1% (inactive) | 5% (inactive) | 11% (inactive) | 76.1% (active) | 0% (inactive) | -3% (inactive) | -8.8% (inactive) | 8% (inactive) | 19% (inactive) | -7.75% (inactive) | 2% (inactive) | -14% (inactive) | 83.1% (active)
CC(=O)OC1CCC2(C)C3CCC4(C)C(OC(=O)c5ccccc5)CCC4C3CC(Br)C2(O)C1 (stereo not drawn) | 35% (inactive) | 56% (inactive) | 87.1% (active) | 27% (inactive) | 39% (inactive) | 87.9% (active) | 44% (inactive) | 64% (inactive) | 89.5% (active) | 40% (inactive) | 44% (inactive) | 90.8% (active) | 45% (inactive) | 56% (inactive) | 86.8% (active) | 42% (inactive) | 56% (inactive) | 85.7% (active)
CC(Cc1ccccc1)[N+](=O)[O-] (stereo not drawn) | 8% (inactive) | 70% (active) | 79% (active) | 0% (inactive) | 6% (inactive) | -12.9% (inactive) | 2% (inactive) | 7% (inactive) | -8.2% (inactive) | 3% (inactive) | -3% (inactive) | -19.6% (inactive) | 7% (inactive) | 27% (inactive) | -6.9% (inactive) | -1% (inactive) | 10% (inactive) | 12.1% (inactive)
ClC1=C(Cl)C2(Cl)C3CC4OC4C=CC3C1(Cl)C2(Cl)Cl (stereo not drawn) | 7% (inactive) and 4% (inactive) | 93% (active) and 96% (active) | 96.3% (active) and 39.2% (inactive) | 12% (inactive) and 5% (inactive) | 97% (active) and 98% (active) | 97.3% (active) and 39% (inactive) | 10% (inactive) and 3% (inactive) | 96% (active) and 98% (active) | 96.8% (active) and 73.6% (active) | 0% (inactive) | 96% (active) | 95.3% (active) and 47.4% (inactive) | 2% (inactive) and 5% (inactive) | 96% (active) and 97% (active) | 97.1% (active) and 26.6% (inactive) | 8% (inactive) and 2% (inactive) | 96% (active) | 95.3% (active) and 60.9% (inactive)
O=C1C(Br)=CC2(C=C1Br)CCNc1c(O)c3c4c(c12)=NCCC=4C=N3 | 31% (inactive) | 72% (active) | 57.9% (inactive) | 15% (inactive) | 44% (inactive) | 46.5% (inactive) | 17% (inactive) | 71% (active) | 54.2% (inactive) | -1% (inactive) | 50% (inactive) | 24.9% (inactive) | -14% (inactive) | 78% (active) | 49.6% (inactive) | 25% (inactive) | 75% (active) | 57.5% (inactive)
O=C(CCl)c1ccc(O)cc1 | 16% (inactive) | 96% (active) | 91.5% (active) | 21% (inactive) | 98% (active) | 98.2% (active) | 31% (inactive) | 97% (active) | 97.3% (active) | 7% (inactive) | 97% (active) | 89.2% (active) | 20% (inactive) | 98% (active) | 96% (active) | 22% (inactive) | 98% (active) | 97.8% (active)
N#CC(=C=N)N=C(F)C(C#N)=C(C#N)C#N | -1% (inactive) | 68% (inactive) | 87% (active) | -2% (inactive) | 88% (active) | 82.6% (active) | 13% (inactive) | 86% (active) | 73.2% (active) | 7% (inactive) | 94% (active) | 90.3% (active) | 6% (inactive) | 77% (active) | 86.8% (active) | 25% (inactive) | 93% (active) | 94.8% (active)
CCOC(=O)N(C(=O)c1ccc([As]=O)cc1)C(=O)c1ccc([As]=O)cc1 (stereo not drawn) | 8% (inactive) | 98% (active) | 99.2% (active) | 5% (inactive) | 99% (active) | 99.3% (active) | 10% (inactive) | 100% (active) | 99.5% (active) | -4% (inactive) | 99% (active) | 99% (active) | 11% (inactive) | 99% (active) | 89.3% (active) | 6% (inactive) | 99% (active) | 98.7% (active)
CCN(CC)P1(=O)OC(c2ccccc2)=CCN1c1ccc(OC)cc1 (stereo not drawn) | 0% (inactive) | 85% (active) | 97.3% (active) | -1% (inactive) | 82% (active) | 95.3% (active) | -24% (inactive) | 95% (active) | 97.8% (active) | -7% (inactive) | 78% (active) | 83% (active) | 10% (inactive) | 91% (active) | 96.2% (active) | 2% (inactive) | 91% (active) | 96.3% (active)
COc1cc(N(CCCl)CCCl)ccc1C=Nc1cccc(Cl)c1 | 5% (inactive) | 45% (inactive) | 84% (active) | -6% (inactive) | 51% (inactive) | 62.6% (inactive) | 1% (inactive) | 7% (inactive) | 94% (active) | 0% (inactive) | 20% (inactive) | 81.6% (active) | 0% (inactive) | 14% (inactive) | 87% (active) | 17% (inactive) | 87% (active) | 94.2% (active)
CN(/N=C/c1ccc(Cl)cc1)P(=O)(N1CC1)N1CC1 | 24% (inactive) | 28% (inactive) | -15.7% (inactive) | 14% (inactive) | 17% (inactive) | -12.2% (inactive) | 18% (inactive) | 24% (inactive) | -3.4% (inactive) | 31% (inactive) | 20% (inactive) | 11.7% (inactive) | 18% (inactive) | 18% (inactive) | -0.25% (inactive) | 23% (inactive) | 28% (inactive) | 0.65% (inactive)
O=C(O)c1ccc(NP(=O)(O)Oc2ccccc2)cc1 (tested in a mixture with another compound) | 0% (inactive) | 8% (inactive) | -2.15% (inactive) | -1% (inactive) | 3% (inactive) | 3.45% (inactive) | -20% (inactive) | -8% (inactive) | 29.9% (inactive) | -4% (inactive) | -6% (inactive) | -24.8% (inactive) | -1% (inactive) | -1% (inactive) | -7.8% (inactive) | 11% (inactive) | 16% (inactive) | 15.2% (inactive)
CC(C)(C)C[CH2][Hg][Cl] | 99% (active) | 99% (active) | 99.2% (active) | 100% (active) | 99% (active) | 99.7% (active) | 100% (active) | 100% (active) | 99.5% (active) | 99% (active) | 100% (active) | 99.5% (active) | 99% (active) | 99% (active) | 99.6% (active) | 100% (active) | 100% (active) | 99.5% (active)
O=C(O)CP(=O)(c1ccccc1)c1ccccc1.O=C(O)CP(=O)(c1ccccc1)c1ccccc1.[Cd] | 33% (inactive) | 88% (active) | 83.4% (active) | 40% (inactive) | 51% (inactive) | 42.6% (inactive) | 11% (inactive) | 47% (inactive) | 56% (inactive) | -3% (inactive) | 48% (inactive) | 58.9% (inactive) | 4% (inactive) | 43% (inactive) | 26.9% (inactive) | 17% (inactive) | 57% (inactive) | 57.8% (inactive)
CN1C(=O)CC[C@@]2(C)C1=CC[C@H]1[C@@H]3CC[C@H](O)[C@@]3(C)CC[C@@H]12 | 7% (inactive) | 64% (inactive) | -9.15% (inactive) | 0% (inactive) | 43% (inactive) | 14.9% (inactive) | 12% (inactive) | 79% (active) | 55% (inactive) | 13% (inactive) | 40% (inactive) | -3.4% (inactive) | 3% (inactive) | 63% (inactive) | 62.1% (inactive) | 6% (inactive) | 52% (inactive) | 15.1% (inactive)
CCC[CH2][Sn]([Cl])([Cl])[CH2]CCC | 96% (active) | 98% (active) | 99.5% (active) | 98% (active) | 98% (active) | 99.3% (active) | 96% (active) | 96% (active) | 99.2% (active) | 98% (active) | 98% (active) | 98.7% (active) | 98% (active) | 98% (active) | 99.5% (active) | 98% (active) | 97% (active) | 98.8% (active)
